These results are taken from PubChem BioAssay (Tox21).

Assay [1] can be described thus: qHTS assay to identify small molecule agonists of the androgen receptor (AR) signaling pathway in the presence of an antagonist - cell viability counter screen (AID 1259379). Further: nearly all actives have a fitted effect of over 25% in size. Further: potency means the concentration at half of the fitted maximal effect. Put shortly:
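Counter screen for cell viability run in parallel with the AR agonist-mode luciferase assay. MDA-kb2 cells were co-treated with nilutamide (3.0uM final) and compounds, then incubated 16 hr at 37C, and CellTiter-Fluor fluorescence was measured.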
On the technique in general: In qHTS, concentration-response curves come from the screen itself.

Assay [2] in a line: qHTS assay to identify small molecule agonists of the estrogen receptor beta (ER-beta) signaling pathway - cell viability counter screen (AID 1259380). Further: nearly all actives have a fitted effect of over 30% in size. Further: potency means the concentration at half of the fitted maximal effect. Put shortly:
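In this qHTS counter screen, HEK293T cells carrying an ER-beta/UAS beta-lactamase reporter, grown in 2% charcoal-stripped FBS, received compound for 16 hr; ATP-based CellTiter-Glo luminescence was then read after 30 min at room temperature.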

Assay [3] addresses Androgen receptor (Homo sapiens) (UniProt P10275). Put plainly: qHTS assay to identify small molecule agonists of the androgen receptor (AR) signaling pathway in the presence of an antagonist (AID 1259381; calls by dose curve; further: nearly all actives have a fitted effect of over 15% in size). Put shortly:
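AR antagonist background: nilutamide 3.0uM final. Cell line: MDA-kb2, MMTV-driven luciferase, responsive to both AR and GR. Exposure 16hr, 37C, no CO2; ONE-Glo luminescence.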

Assay [4] addresses Estrogen receptor (Homo sapiens) (UniProt P03372). Description: qHTS assay to identify small molecule agonists of the estrogen receptor alpha (ER-alpha) signaling pathway in the presence of an antagonist (AID 1259383; calls by dose curve; further: top concentration of the series differs between compounds; nearly all actives have a fitted effect of over 15% in size). In outline: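 ER-alpha agonism measured under antagonist challenge: 10.0nM ICI-182,780 (final) plus compound, 15 concentrations, 22hr, VM7Luc4E2 ERE-luciferase cells. Read by luminescence.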

The nature of assay [5]: qHTS assay to identify small molecule agonists or antagonists of the thyroid stimulating hormone receptor (TSHR) signaling pathway - wild type cell line counter screen (AID 1259384; calls by dose curve). In outline:
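Counter screen in untransfected Hek293: compounds (15-point titration, triplicate) plus phosphodiesterase inhibitor Ro20-1724 added after 18 h plating; 30 min RT. Intracellular cAMP via competitive d2/cryptate immunoassay, 1 h incubation.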

In assay [6] the target is Thyrotropin receptor (Homo sapiens) (UniProt P16473). Put plainly: qHTS assay to identify small molecule antagonists of the thyroid stimulating hormone receptor (TSHR) signaling pathway (AID 1259385; calls by dose curve; further: nearly all actives have a fitted effect of over 20% in size). Put shortly:
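Antagonist mode: compound-treated TSHR-expressing HEK293 cells were stimulated with 1.5 ng/mL TSH (final) in presence of Ro20-1724 for 30 min at RT. HTRF cAMP detection after 1 h; each compound tested at 15 concentrations, triplicate.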

The nature of assay [7]: qHTS assay to identify small molecule agonists of the estrogen receptor alpha (ER-alpha) signaling pathway in the presence of an antagonist - cell viability counter screen (AID 1259386).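 Further: cells exposed to compounds for 22 h at 37 °C before the viability read; nearly all actives have a fitted effect of over 30% in size.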 Further: potency means the concentration at half of the fitted maximal effect. In outline: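 Steps: 5-day stripped-FBS culture; seed and incubate 24hr; add ICI-182,780 (10.0nM final); pin 15-point compound titration; incubate 22hr at 37C; add CellTiter-Fluor at 21hr; read fluorescence.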

In assay [8] the target is Progesterone receptor (Homo sapiens) (UniProt P06401). Put plainly: qHTS assay to identify small molecule agonists of the progesterone receptor (PR) signaling pathway (AID 1346784; calls by dose curve; further: nearly all actives have a fitted effect of over 30% in size). In outline:
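PR-UAS-bla HEK 293T cells carrying a UAS-driven beta-lactamase reporter were seeded in medium with 2% charcoal-stripped FBS, preincubated 6 hr at 37C, then exposed to compounds in DMSO for 16 hr; agonism was read by LiveBLAzer B/G FRET fluorescence.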

Assay [9] shares this target. Put plainly: qHTS assay to identify small molecule antagonists of the progesterone receptor (PR) signaling pathway (AID 1346795; active means well fitted inhibition curve with a large enough effect in the signal ratio in the repeat runs, not every such curve was filed as active; the % refers to the signal ratio; further: potency means the concentration at half of the fitted maximal effect). In outline:
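PR-UAS-bla HEK293T cells carrying a UAS-driven beta-lactamase reporter were plated in medium with 2% charcoal-stripped FBS and rested 6 hr at 37C. Compounds were added with 1 nM R5020 (final) for 16 hr, then FRET substrate loaded 2 hr at room temperature.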

Assay [10] can be described thus: qHTS assay to identify small molecule antagonists of the progesterone receptor (PR) signaling pathway - cell viability counter screen (AID 1346798). Further: nearly all actives have a fitted effect of over 50% in size. Further: potency means the concentration at half of the fitted maximal effect. Put shortly: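 PR-UAS-bla HEK293T cells in medium with 2% charcoal-stripped FBS were treated with compounds plus R5020 for 16 hr at 37C. Cell viability was then read by CellTiter-Glo luminescence after 30 min at room temperature in the same wells.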

Assay [11] is described as follows: qHTS assay to identify small molecule agonists of the progesterone receptor (PR) signaling pathway - cell viability counter screen (AID 1346799; calls by dose curve; further: nearly all actives have a fitted effect of over 45% in size; further: potency means the concentration at half of the fitted maximal effect). Put shortly: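 PR-UAS-bla HEK293T cells, 3,000 per well in medium with 2% charcoal-stripped FBS, were preincubated 6 hr at 37C, then exposed to compounds for 16 hr; viability was read as CellTiter-Glo luminescence after 30 min at room temperature.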

Assay [12] is described as follows: qHTS assay to identify small molecule antagonists of the TGF-beta/Smad signaling pathway - cell viability counter screen (AID 1346824). Further: nearly all actives have a fitted effect of over 50% in size. Further: potency means the concentration at half of the fitted maximal effect. Put shortly:
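Cytotoxicity counter-screen run in the same wells as the beta-lactamase Smad reporter read: CellTiter-Glo luminescence after 30 min at room temperature. HEK 293T SBE-bla cells had 5 hr compound exposure at 37 C with TGF-beta1 (0.25 ng/mL stock).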

Assay [13] can be described thus: qHTS assay to identify small molecule agonists of the TGF-beta/Smad signaling pathway - cell viability counter screen (AID 1346829). Further: nearly all actives have a fitted effect of over 45% in size. Further: potency means the concentration at half of the fitted maximal effect. Put shortly: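 Cytotoxicity counter screen: CellTiter-Glo luminescence (30 min, room temperature) measured in the SBE-bla HEK 293T reporter wells after 5 hr compound treatment at 37 C and the 2 hr substrate step.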
A short description of assay [14]: qHTS assay to identify small molecule agonists of the TGF-beta/Smad signaling pathway (AID 1346859; active means well fitted activation curve with a large enough effect in the signal ratio in the repeat runs, not every such curve was filed as active; the % refers to the signal ratio; further: series mostly up to about 77 µM). In outline:
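HEK 293T cells stably carrying a beta-lactamase reporter driven by the Smad binding element were seeded overnight, exposed to DMSO-dissolved compounds for 5 hr at 37 C, 5% CO2, then loaded with FRET substrate for 2 hr at room temperature.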

Assay [15] has as its target Thyrotropin-releasing hormone receptor (Homo sapiens) (UniProt P34981). Description: qHTS assay to identify small molecule antagonists of the thyrotropin-releasing hormone receptor (TRHR) signaling pathway (AID 1346877; active means well fitted inhibition curve with a large enough effect in the repeat runs, not every such curve was filed as active; further: potency means the concentration at half of the fitted maximal effect). In outline: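 Human TRHR in HEK293 cells; inhibition of the intracellular calcium rise triggered by 1 nM TRH was followed by fluorescence over 3 min. Compounds were run at 15 concentrations, three replicates each.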

Assay [16] has the same target. Put plainly: qHTS assay to identify small molecule agonists of the thyrotropin-releasing hormone receptor (TRHR) signaling pathway (AID 1346891; calls by dose curve; further: series mostly up to about 58 µM). Put shortly: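 TRHR-expressing HEK293 cells were plated 18 h at 37 °C/5% CO2, loaded with calcium dye 2 h at 37 °C, then given compound in DMSO; fluorescence was read kinetically for 3 min at 1 s intervals.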
Assay [17] can be described thus: Human pregnane X receptor (PXR) small molecule agonists, qHTS cell viability counter screen (AID 1346977). Further: nearly all actives have a fitted effect of over 50% in size. Further: potency means the concentration at half of the fitted maximal effect. Put shortly: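 PXR-Luc HepG2 cells in medium with 5% charcoal-stripped FBS were pre-incubated 5hr, then exposed to compounds for 24hr at 37C. Viability was read in the same wells by CellTiter-Fluor fluorescence, reagent added after 23hr with a 1hr incubation.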

The nature of assay [18]: Caspase-3/7 induction in HepG2 cells by small molecules, qHTS assay (AID 1346978). Further: nearly all actives have a fitted effect of over 15% in size. Put shortly: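 Caspase-3/7 induction was measured by Caspase-Glo 3/7 luminescence (30 min, room temperature) after a 17 hr compound exposure of wild-type HepG2 cells seeded at 2,000 per well and pre-incubated 5 hr.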
Assay [19] in a line: qHTS assay to identify small molecule antagonists of the estrogen receptor beta (ER-beta) signaling pathway - cell viability counter screen (AID 1259382). Further: nearly all actives have a fitted effect of over 55% in size. Further: potency means the concentration at half of the fitted maximal effect. In outline: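 HEK293T ER-beta-UAS-bla, 2% charcoal-stripped FBS; compounds + 1nM E2 16 hr 37C; CellTiter-Glo luminescence, 30 min RT.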

A number with no mark means an inactive call. Records with an inconclusive call do not appear. Active and inactive are the calls of the source. Unless noted, the call rests on the fitted dose curve; in most records, active means well fitted curve in the direction sought with a large enough effect in the repeat runs; inconclusive means weak or mixed curves; inactive means no such curve, though single readings can be large; an effect the other way counts as inactive or inconclusive.

Chain of Thyrotropin-releasing hormone receptor (Homo sapiens) (P34981 whole entry, looked up): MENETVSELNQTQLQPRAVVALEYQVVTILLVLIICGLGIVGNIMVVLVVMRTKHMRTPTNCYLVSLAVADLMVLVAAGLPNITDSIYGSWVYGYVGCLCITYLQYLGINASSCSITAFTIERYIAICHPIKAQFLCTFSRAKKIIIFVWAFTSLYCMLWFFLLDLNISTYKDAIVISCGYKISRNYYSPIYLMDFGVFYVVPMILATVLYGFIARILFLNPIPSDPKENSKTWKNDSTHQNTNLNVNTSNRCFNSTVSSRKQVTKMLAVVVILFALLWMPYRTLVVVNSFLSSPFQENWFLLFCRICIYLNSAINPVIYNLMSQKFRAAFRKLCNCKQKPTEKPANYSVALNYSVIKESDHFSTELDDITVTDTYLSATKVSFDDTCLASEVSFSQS
Chain of Androgen receptor (Homo sapiens) (P10275 whole entry, looked up): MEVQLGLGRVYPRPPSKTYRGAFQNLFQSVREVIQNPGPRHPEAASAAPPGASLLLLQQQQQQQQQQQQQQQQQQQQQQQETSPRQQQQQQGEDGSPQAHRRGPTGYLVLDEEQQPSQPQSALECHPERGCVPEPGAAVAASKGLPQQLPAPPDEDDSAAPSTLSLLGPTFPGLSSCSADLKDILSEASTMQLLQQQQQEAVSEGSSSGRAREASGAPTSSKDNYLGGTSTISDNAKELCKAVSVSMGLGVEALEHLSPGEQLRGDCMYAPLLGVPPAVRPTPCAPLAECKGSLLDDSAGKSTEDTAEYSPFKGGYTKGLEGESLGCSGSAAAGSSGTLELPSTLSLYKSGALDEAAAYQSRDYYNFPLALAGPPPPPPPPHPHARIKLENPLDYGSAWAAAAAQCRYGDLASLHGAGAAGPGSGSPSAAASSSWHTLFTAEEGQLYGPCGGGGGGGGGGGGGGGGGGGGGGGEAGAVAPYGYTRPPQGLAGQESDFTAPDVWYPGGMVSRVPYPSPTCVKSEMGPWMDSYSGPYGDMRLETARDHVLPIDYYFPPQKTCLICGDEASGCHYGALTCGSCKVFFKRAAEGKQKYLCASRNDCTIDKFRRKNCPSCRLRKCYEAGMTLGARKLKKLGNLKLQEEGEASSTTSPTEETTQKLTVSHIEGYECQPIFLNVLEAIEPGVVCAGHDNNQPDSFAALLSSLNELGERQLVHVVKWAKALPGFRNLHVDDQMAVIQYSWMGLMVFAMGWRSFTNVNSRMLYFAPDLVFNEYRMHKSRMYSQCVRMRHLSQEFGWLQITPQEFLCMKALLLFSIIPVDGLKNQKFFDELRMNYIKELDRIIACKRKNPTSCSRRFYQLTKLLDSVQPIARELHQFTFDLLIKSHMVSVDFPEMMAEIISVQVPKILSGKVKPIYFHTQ
Chain of Thyrotropin receptor (Homo sapiens) (P16473 whole entry, looked up): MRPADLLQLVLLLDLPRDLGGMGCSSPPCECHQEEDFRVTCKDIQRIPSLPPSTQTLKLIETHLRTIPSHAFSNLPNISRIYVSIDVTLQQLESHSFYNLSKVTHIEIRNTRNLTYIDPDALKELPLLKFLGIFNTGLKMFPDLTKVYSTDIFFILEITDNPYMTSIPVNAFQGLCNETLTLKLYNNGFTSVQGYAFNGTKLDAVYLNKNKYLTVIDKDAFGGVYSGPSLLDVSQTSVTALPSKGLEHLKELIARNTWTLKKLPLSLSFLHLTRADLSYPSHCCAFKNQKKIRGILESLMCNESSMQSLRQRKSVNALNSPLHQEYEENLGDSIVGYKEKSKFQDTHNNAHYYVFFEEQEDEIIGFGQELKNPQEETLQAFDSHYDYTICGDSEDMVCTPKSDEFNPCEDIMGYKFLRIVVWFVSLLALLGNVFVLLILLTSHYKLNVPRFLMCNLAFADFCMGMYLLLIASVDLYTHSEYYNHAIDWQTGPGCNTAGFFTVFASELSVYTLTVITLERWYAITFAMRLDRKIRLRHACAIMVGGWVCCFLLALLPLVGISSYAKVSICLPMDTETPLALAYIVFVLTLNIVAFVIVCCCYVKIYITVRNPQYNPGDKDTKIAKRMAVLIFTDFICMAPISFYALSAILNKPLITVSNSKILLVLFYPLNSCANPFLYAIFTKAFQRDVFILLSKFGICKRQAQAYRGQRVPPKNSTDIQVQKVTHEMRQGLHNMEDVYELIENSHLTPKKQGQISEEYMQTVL
Chain of Progesterone receptor (Homo sapiens) (P06401 whole entry, looked up): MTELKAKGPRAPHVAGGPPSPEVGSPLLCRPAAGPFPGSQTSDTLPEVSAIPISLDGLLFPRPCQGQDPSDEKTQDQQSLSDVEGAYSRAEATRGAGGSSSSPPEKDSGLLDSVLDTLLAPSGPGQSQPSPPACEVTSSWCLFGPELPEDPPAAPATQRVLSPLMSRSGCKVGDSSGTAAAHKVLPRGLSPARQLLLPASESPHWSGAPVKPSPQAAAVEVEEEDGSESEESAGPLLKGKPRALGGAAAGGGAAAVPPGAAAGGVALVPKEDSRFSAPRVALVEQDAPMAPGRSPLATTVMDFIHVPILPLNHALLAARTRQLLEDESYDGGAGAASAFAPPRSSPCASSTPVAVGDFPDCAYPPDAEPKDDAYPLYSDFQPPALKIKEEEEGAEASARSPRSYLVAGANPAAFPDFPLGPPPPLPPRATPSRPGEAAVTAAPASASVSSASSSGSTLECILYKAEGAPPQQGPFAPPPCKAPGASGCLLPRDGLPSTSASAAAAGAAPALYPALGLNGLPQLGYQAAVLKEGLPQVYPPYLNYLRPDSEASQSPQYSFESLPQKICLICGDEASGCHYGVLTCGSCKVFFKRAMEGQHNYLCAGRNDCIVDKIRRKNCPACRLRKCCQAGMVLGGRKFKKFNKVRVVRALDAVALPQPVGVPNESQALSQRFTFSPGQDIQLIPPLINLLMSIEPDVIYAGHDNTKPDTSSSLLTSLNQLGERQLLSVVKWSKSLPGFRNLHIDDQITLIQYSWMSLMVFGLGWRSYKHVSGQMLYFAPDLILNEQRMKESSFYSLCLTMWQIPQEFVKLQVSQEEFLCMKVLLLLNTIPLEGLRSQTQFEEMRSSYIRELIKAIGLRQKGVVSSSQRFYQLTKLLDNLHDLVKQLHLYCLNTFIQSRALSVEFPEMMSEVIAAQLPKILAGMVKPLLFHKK
Chain of Estrogen receptor (Homo sapiens) (P03372 whole entry, looked up): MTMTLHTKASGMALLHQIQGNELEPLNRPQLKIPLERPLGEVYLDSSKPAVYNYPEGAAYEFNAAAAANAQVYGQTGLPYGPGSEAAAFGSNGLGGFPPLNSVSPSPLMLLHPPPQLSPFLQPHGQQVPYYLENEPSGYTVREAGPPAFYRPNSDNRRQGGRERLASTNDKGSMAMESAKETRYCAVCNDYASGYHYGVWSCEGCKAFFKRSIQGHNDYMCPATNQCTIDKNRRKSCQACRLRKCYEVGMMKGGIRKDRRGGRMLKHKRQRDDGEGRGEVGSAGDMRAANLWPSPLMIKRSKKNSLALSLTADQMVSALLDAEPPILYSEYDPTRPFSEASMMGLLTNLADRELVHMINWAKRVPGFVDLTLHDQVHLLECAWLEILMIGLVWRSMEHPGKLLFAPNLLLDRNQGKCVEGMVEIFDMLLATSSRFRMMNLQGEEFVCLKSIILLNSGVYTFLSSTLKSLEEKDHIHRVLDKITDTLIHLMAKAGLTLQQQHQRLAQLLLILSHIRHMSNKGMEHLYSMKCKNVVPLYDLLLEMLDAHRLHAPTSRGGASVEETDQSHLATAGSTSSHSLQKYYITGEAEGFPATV

As to `Cc1ccc(OP(=O)(Oc2ccccc2)Oc2ccccc2)cc1`, the Potency entry in [1], in assay [3], in assay [4], in assay [6], in assay [7] and in assay [8] was “inactive” each time. The Potency entry in assay [10], in [11], in assay [12], in [13], in [15] and in assay [16] was “inactive” in each case. Moreover, the Potency result in assay [17] and in assay [18] was “inactive” each time. Moreover, the Potency in [2] is 31.1 µM (active); in [9], 15.6 µM (active). Moreover, the outcome in assay [5] and in assay [14] was inactive.

Take `CCOP(=S)(OCC)SCS(=O)(=O)CC`: the Potency entry in [1], in assay [2], in [3], in [4], in assay [6] and in [7] was “inactive” throughout. For the same compound, the Potency entry in [8], in assay [9], in assay [10], in assay [11], in assay [13] and in assay [15] was “inactive” in each case. Further, the Potency entry in assay [16], in [17] and in assay [18] was “inactive” each time. For the same compound, the call in assay [5] and in assay [14] was inactive.

Regarding `COP(=O)(CCC(=O)NCO)OC`, the Potency result in assay [1], in assay [2], in assay [3], in assay [19], in [4] and in [6] was “inactive” in each case. Further, the Potency entry in [7], in [8], in assay [9], in assay [10], in assay [11] and in assay [12] was “inactive” in each case. Further, the Potency result in assay [13], in [15], in assay [16], in [17] and in [18] was “inactive” each time. The compound was classed as inactive in assay [14].

As for `O=C1C=CC(=O)c2ccccc21`, the Potency in assay [1] was 43.3 µM (active); in assay [2], 21.7 µM (active); in assay [7] it was 30.6 µM (active); in [12], 24.5 µM (active); in assay [13], 49 µM (active); in [15], 21.3 µM (active). Besides, in assay [17], the Potency is 48.6 µM (active). The Potency result in assay [3], in assay [4], in assay [8], in assay [9], in assay [10] and in assay [11] was “inactive” each time. The Potency entry in assay [16] and in [18] was “inactive” each time.

With `N#Cc1c(-c2ccc(Cl)cc2)[nH]c(C(F)(F)F)c1Br`, the Potency in assay [1] was 0.969 µM (active); in [2], 24.3 µM (active); in assay [19] it was 38.6 µM (active); in [10] it was 4.33 µM (active); in [11], 6.86 µM (active); in [17], 0.77 µM (active). For the same compound, the Potency entry in assay [3], in assay [4], in assay [6], in [13], in [15] and in assay [16] was “inactive” throughout. Also, the Potency entry in assay [18] was “inactive”.

As for `CC(C)(c1ccc(O)c(-c2ccccc2)c1)c1ccc(O)c(-c2ccccc2)c1`, the Potency in assay [1] was 54.5 µM (active); in assay [2] it was 27.3 µM (active); in [19], 27.3 µM (active); in assay [7] it was 61.1 µM (active); in assay [11] it was 30.6 µM (active); in assay [13] it was 34.7 µM (active). Further, in assay [17], the Potency is 30.6 µM (active). For the same compound, the Potency result in assay [3], in assay [4], in [15] and in assay [16] was “inactive” in each case.

As for `CCOC(=O)c1ccccc1S(=O)(=O)NC(=O)Nc1nc(Cl)cc(OC)n1`, the Potency result in [1], in [2], in assay [3], in assay [19], in [4] and in assay [6] was “inactive” in each case. Also, the Potency entry in [7], in [8], in assay [9], in [10], in assay [12] and in [13] was “inactive” each time. Besides, the Potency result in [17] and in assay [18] was “inactive” throughout. Moreover, in assay [14], the call was inactive.
